# Columns and labels:
# Test in all cases: PBM binding z-score (relative to random genomic background probes); higher = stronger binding; sequences stand for … in GC…GCGATTGACAGCGTAGAATGAAGG
# [1] = tested on: FXR:RXRa (NR concentration 270 nM, RXRa partner concentration 90 nM)
# Method in brief: (§1)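 On custom Agilent 4×180K arrays, double-stranded probes with 34-nt variable regions carried direct-repeat seeds, single-nucleotide variants, half-site ablations or random human genomic background. Ligand-free nuclear receptor dimers were applied for 1 h, and binding was read with antibodies against each partner (one per run). Binding z-scores come from regression-normalized fluorescence, with the random background probes as reference.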
# [2] = tested on: LXRa:RXRa (NR concentration 270 nM, RXRa partner concentration 90 nM)
# Method in brief: as §1
# [3] = tested on: LXRa homodimer (NR concentration 270 nM)
# Method in brief: as §1
# [4] = tested on: LXRb:RXRa (NR concentration 270 nM, RXRa partner concentration 90 nM)
# Method in brief: as §1
# [5] = tested on: LXRb homodimer (NR concentration 270 nM)
# Method in brief: as §1
# [6] = tested on: PPARa:RXRa (NR concentration 270 nM, RXRa partner concentration 90 nM)
# Method in brief: as §1
# [7] = tested on: PPARg:RXRa (NR concentration 180 nM, RXRa partner concentration 90 nM)
# Method in brief: as §1
# [8] = tested on: PPARg:RXRa 270nM:90nM, anti-RXR (NR concentration 270 nM, RXRa partner concentration 90 nM)
# Method in brief: as §1
# [9] = tested on: PPARg:RXRa 30nM:10nM, anti-RXR (NR concentration 30 nM, RXRa partner concentration 10 nM)
# Method in brief: as §1
# [10] = tested on: PPARg:RXRa 90nM:30nM, anti-RXR (NR concentration 90 nM, RXRa partner concentration 30 nM)
# Method in brief: as §1
# [11] = tested on: PPARg:RXRa DBDmut IVT, anti-RXR (DBD mutation: RXRa K156A/R161A, NR concentration 270 nM, RXRa partner concentration 90 nM)
# Method in brief: as §1
# [12] = tested on: PPARg:RXRa IVT, anti-PPARg (NR concentration 270 nM, RXRa partner concentration 90 nM)
# Method in brief: as §1
# [13] = tested on: PPARg DBDmut:RXRa IVT, anti-PPARg (DBD mutation: PPARg1 K132A/R137A, NR concentration 270 nM, RXRa partner concentration 90 nM)
# Method in brief: as §1
# [14] = tested on: PPARg DBDmut IVT, anti-PPARg (DBD mutation: PPARg1 K132A/R137A, NR concentration 270 nM)
# Method in brief: as §1
# [15] = tested on: PPARg homodimer (NR concentration 180 nM)
# Method in brief: as §1
# [16] = tested on: PXR:RXRa (NR concentration 270 nM, RXRa partner concentration 90 nM)
# Method in brief: as §1
# [17] = tested on: PXR homodimer (NR concentration 270 nM)
# Method in brief: as §1
# [18] = tested on: RARa:RXR (NR concentration 270 nM, RXRa partner concentration 90 nM)
# Method in brief: as §1
# [19] = tested on: RARa homodimer (NR concentration 270 nM)
# Method in brief: as §1
# [20] = tested on: RARb:RXRa (NR concentration 270 nM, RXRa partner concentration 90 nM)
# Method in brief: as §1
Sequence,PBM binding z-score [1],PBM binding z-score [2],PBM binding z-score [3],PBM binding z-score [4],PBM binding z-score [5],PBM binding z-score [6],PBM binding z-score [7],PBM binding z-score [8],PBM binding z-score [9],PBM binding z-score [10],PBM binding z-score [11],PBM binding z-score [12],PBM binding z-score [13],PBM binding z-score [14],PBM binding z-score [15],PBM binding z-score [16],PBM binding z-score [17],PBM binding z-score [18],PBM binding z-score [19],PBM binding z-score [20]
CTTCGGAGGACAGAAGGTCAGAGCTGTCCGCTTT,1.6,1.84,-0.0247,0.975,-0.772,1.85,-0.0897,1.07,-0.905,0.484,0.227,0.203,-0.826,-2.02,1.51,1.56,-0.691,2.18,-0.152,3.17
AGAACGAGGGCAATGAGTTAATAGCACGGGTGGC,0.223,0.22,-0.363,-0.11,-0.589,1.34,1.56,1.23,-0.12,0.528,3.29,2.59,0.242,0.395,0.0728,1.43,2.98,0.239,-0.224,2.04
TAGCCTAGGTCAGTCAGGGGCCAGTATAGAAAGC,1.42,0.48,-0.418,0.85,-0.405,1.46,0.583,1.04,-0.0718,0.829,0.759,1.71,0.0282,-0.431,0.236,0.48,-0.639,1.32,-0.63,3.21
ACAATGAGGTTAAGATCAGGGAAACAGAATACAT,2.2,2.23,0.0608,1.85,0.674,3.04,2.06,1.68,0.802,1.24,1.93,1.78,1.53,1.8,1,1.35,0.672,1.97,1.24,1.95
GCGACTGGGGGAAAGCAGGTTACCATAAGGTTGG,0.271,0.375,-0.178,1.5,2.74,1.75,0.956,1.47,0.539,1.33,2.14,3.37,1.81,2.84,0.279,0.944,0.0746,1.14,-0.282,0.616
TCTTGTAGATCAAGCAGGTGAAGAAAGCCTGAGT,0.239,0.182,-0.332,-0.145,-0.467,0.527,-0.404,1.19,2.61,2.07,1.7,0.945,0.265,-0.33,-0.0595,0.043,-0.139,0.061,-0.384,-0.159
AGAATGAGGTTACCAAAGATTAGGGAAACGCTTG,1.75,4.54,-0.368,1.72,-0.268,3.31,2.43,2.72,1.12,1.93,4.05,3.59,1.65,0.534,0.398,1.15,-0.168,1.88,0.039,2.06
ATCGAAAGGTCGAGGTGAGTACAGAGAAAGGGAA,4.22,3.51,0.276,2.53,0.653,4.64,3.5,3.96,1.38,2.61,0.64,2.65,1.01,0.9,1.64,3.27,0.251,3.11,1.29,4.14
CGTCCAAGGTCAATGCTAGGTCAGTGTAAGCATT,6.38,5.59,2.58,4.11,0.681,5,3.55,4.67,1.23,2.97,3.19,3.97,0.641,-0.396,6.64,4.83,2.1,5.95,1.32,5.13
CGTCCAAGGTCAATGCTCGGTCAGTGAAAGCATT,5.98,5.55,2.7,4.04,0.788,5,3.34,3.99,1.61,2.79,3.28,3.36,-0.42,-0.828,2.78,3.93,0.774,5.12,0.202,5.11
GCTGCTAGGTCAACTGCTGGTCAGCTAAAGCTCG,4.1,3.03,0.0225,1.95,-0.0517,3.53,2.54,2.94,0.291,1.66,5.01,4.38,-0.67,-1.29,0.927,1.25,-0.956,2.52,-0.88,4.34
AATACAGGGTCACTAGGCCAGAGAAGGTACGAAT,5.79,5.03,1.01,3.99,0.795,5.85,7.78,6.43,3.11,5.35,4.07,5.68,1.28,1.34,1.96,3.02,0.776,3.74,0.823,4.2
ATCGAAAGGTCGAAGGTGAGTTTACCCACCCGAA,4.75,3.73,0.479,2.89,0.226,4.78,4.38,4.6,2.08,3.81,0.357,2.21,0.513,0.511,1.48,4.03,1.02,4.05,0.0951,3.85
CGTACTGGGCCATTCAGAGGTCATTGATCATATG,3.16,4.58,6.56,3.9,0.57,3.88,2.45,3.25,0.848,2.44,5.14,4.46,0.379,0.367,2.72,4.91,2.51,4.76,1.17,3.18
AGTCAAAGTTCACTAGGTAACATAAGATTCAGCT,4.79,5.28,3.12,3.27,1.4,4.86,7.49,6.62,3.82,5.79,2.79,5.27,1.65,1.65,3.16,4.33,3.16,2.97,2.25,4.79
